Structures are written as SMILES. Out of some 16,000 compounds screened, about 5,100 (32%) were called active. Roughly 25% stayed inconclusive and do not appear here. Some of the results follow. Unmarked numbers belong to inactive results. Calls follow the shape of the dose curve; as a rule, active = well fitted curve in the direction sought with a large enough effect; inconclusive = small, poorly fitted or top-dose-only effect, or effect the other way; inactive = no such curve, though single readings can be large or run the other way.
% is scaled to controls: 0 for no effect and ±100 for the full control effect.

The target of this experiment is Cytochrome P450 3A4 (Homo sapiens) (UniProt P08684). In words: Cytochrome panel assay with activity outcomes. The settings on record: recombinant CYP, pro-luciferin dealkylation, luminescence, p450-cyp3a4; series mostly up to 57.1 µM; activity, negative = inhibition: at the top concentration. Here is the method: The P450 gene superfamily is involved in the metabolism and clearance of xenobiotics. This assay used various human CYP P450 isozymes to measure the dealkylation of various pro-luciferin substrates to luciferin. The luciferin is then measured by luminescence after the addition of a luciferase detection reagent. Pro-luciferin substrate concentration in the assay was equal to its KM for its CYP P450 isozyme. Inhibitors and some substrates limit the production of luciferin, and decrease measured luminescence.
Cytochrome P450 3A4 (Homo sapiens), sequence (P08684 whole entry, looked up): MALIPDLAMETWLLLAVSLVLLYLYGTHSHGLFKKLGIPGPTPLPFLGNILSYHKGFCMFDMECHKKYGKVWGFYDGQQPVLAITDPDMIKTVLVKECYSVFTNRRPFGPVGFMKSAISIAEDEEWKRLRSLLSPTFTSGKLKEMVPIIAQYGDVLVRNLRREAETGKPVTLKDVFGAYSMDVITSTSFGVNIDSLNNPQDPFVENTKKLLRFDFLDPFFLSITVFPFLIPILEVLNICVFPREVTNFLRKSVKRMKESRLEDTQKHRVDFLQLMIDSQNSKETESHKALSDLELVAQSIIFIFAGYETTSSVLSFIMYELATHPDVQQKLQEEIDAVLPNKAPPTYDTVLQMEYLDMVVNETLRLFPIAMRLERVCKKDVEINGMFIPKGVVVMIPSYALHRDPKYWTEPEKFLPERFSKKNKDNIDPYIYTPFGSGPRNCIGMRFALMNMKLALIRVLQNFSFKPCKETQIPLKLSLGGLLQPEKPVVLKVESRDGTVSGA
NCGC Assay Protocol Summary:
1, Reagent, 2 uL, Isozyme and Pro-Luciferin
2, Library compounds, 23 nl, 40 uM to 0.24 nM dilution series
3, Controls, 23 nl, Isozyme specific inhibitor
4, Reagent, 2 uL, NADPH regeneration solution
5, Incubation time, 60 min, Isozyme specific temperature
6, Reagent, 4ul, Detection reagent
7, Incubation time, 20 min, Isozyme specific temperature
8, Detection, 1 sec, ViewLux luminescent read
The luciferase-based P450-GloTM Screening Systems were obtained from Promega (Madison, WI) for CYP 1A2 (V9770), CYP 2C9 (V9790), CYP2 C19 (V9880), CYP 2D6 (V9890), and CYP 3A4 Luciferin-PPXE (V9910) and were adapted for 1,536-well microplates and an automated protocol. The control compounds furafylline for 1A2 (F124), sulfaphenazole for CYP 2C9 (S0758), ketoconazole for CYP 2C19 (K1003), quinidine for 2D6 (Q3625), and ketoconazole for 3A4 (K1003) were purchased from Sigma Aldrich (St. Louis, MO). Recombinant P450 enzymes were obtained from baculovirus constructs expressed in insect cells (BD/Gentest).
Medium-binding white solid Kalypsys plates used. Mixtures kept on ice. 1A2: 10 nM 1A2, 100 uM Luc-ME, 100 mM KPO4; 2C9: 10 nM 2C9, 100 uM Luc-H, 25 mM KPO4; 2C19: 5 nM 2C19, 10 uM Luc-H EGE, 50 mM KPO4; 2D6: 5 nM 2D6, 30 uM Luc-ME EGE, 100 mM KPO4; 3A4: 10 nM, 25 uM Luc-PPXE. All amounts are reflected in their final concentration, working concentration is 2x.
NADPH regeneration solution: 1.3 mM NADP+, 3.3 mM glucose-6-phosphate, 3.3 mM MgCl2, 0.4 U/mL glucose-6-phosphate dehydrogenase for all isozymes, 200 mM KPO4 for 3A4. Mixture prepared at RT but kept on ice during automated run.
RT incubation in auxilliary plate hotel for 1A2, 2D6, and 3A4; 37C for 2C9 and 2C19.
Keywords: P450, CYP1A2, CYP2C19, CYP2C9, CYP2D6, CYP3A4, Luciferase, MLSMR, MLSCN, NIH Roadmap, qHTS, NCGC
Regarding `NC(=NCc1ccc(Cl)cc1)SCCCc1cnc[nH]1`, the concentration at half-maximal activity (AC50) was 1.58 µM (active).

On to `O=C(O)[C@H]1[C@H](C(=O)O)[C@H]2CC[C@@H]1O2`, for which the “activity, negative = inhibition” value is -5.34%.

As for `CC(C)c1ccc(C(c2c(O)c3ccccc3oc2=O)c2c(O)c3ccccc3oc2=O)cc1`, the activity, negative = inhibition was -28.5% [at 11.4 µM].

As for `CCCCCCCCCCCCCC(=O)O[C@H]1[C@@H](C)[C@@]2(O)[C@@H](C=C(CO)C[C@]3(O)C(=O)C(C)=C[C@@H]23)C2C(C)(C)[C@]21OC(C)=O` (stereo partly specified), the AC50 is 25.1 µM (active).

As for `CCCc1cc2c(n1CCO)C(C)C1CN(C(=O)c3ccccc3)C(C)(C(=O)OC)C21` (stereo unspecified), the AC50 was 10 µM (active).

Turning to `CC(C)[C@H](CO)Nc1nc(Nc2cccc(Cl)c2)c2ncn(C(C)C)c2n1`, the concentration at half-maximal activity (AC50) was 12.6 µM (active).

For `CCc1ccc(CCN2CCCCC2)nc1`, the activity, negative = inhibition was -16.1% [at 11.4 µM].

`O=C(C1CC(=O)N(C2CCCC2)C1)N1CCC2(CC1)OCCO2` (stereo unspecified): the “activity, negative = inhibition” value was -7.38%.

Regarding `C[N+]1(C)C2CC[C@H]1CC(OC(=O)[C@@H](CO)c1ccccc1)C2` (stereo partly specified), the activity, negative = inhibition was 8.45% [at 11.4 µM].

For `CC1=C(O)C(=O)[C@H]2O[C@@H]2C1=O`, the “activity, negative = inhibition” value was -6.84%.

For the compound `C(=NC12CN3CN(CN(C3)C1)C2)c1cccs1`, the “activity, negative = inhibition” value is 6.71%.

With `CC(C)(C)NC[C@H](O)c1ccccc1Cl`, the “activity, negative = inhibition” value was -11.1%.

For the compound `COC(=O)C1(C)C=C2C(=C(C)C(=O)C2C)CN1` (stereo unspecified), the “activity, negative = inhibition” value was -25%.

Turning to `Cc1ccc(S(=O)ON2CCC(C(=O)O)(c3ccccc3)CC2)cc1` (stereo unspecified), the activity, negative = inhibition is -0.254% [at 11.4 µM].

With `NC(=NCCc1ccc(I)cc1)SCCCc1cnc[nH]1`, the AC50 was 0.794 µM (active).

On to `CN1C(=O)CCS(=O)(=O)[C@@H]1c1ccc(Cl)cc1`, for which the activity, negative = inhibition was -19.6% [at 25.6 µM].

With `C[C@@H](Cc1cccc(C(F)(F)F)c1)NCCCc1ccccc1`, the AC50 is 5.01 µM (active).

Take `CC(C)(C)C(=O)CP(=O)(O)O`: the “activity, negative = inhibition” value is -7.32% [at 11.4 µM].

`Oc1ccc2c3c1O[C@H]1c4[nH]c5c(c4C[C@@]4(O)[C@@H](C2)N(CC2CC2)CC[C@]314)C[C@]1(O)[C@H]2Cc3ccc(O)c4c3[C@@]1(CCN2CC1CC1)[C@@H]5O4`: the “activity, negative = inhibition” value is -17.9%.

In the case of `CCC(CC)C(=O)NC1CCSC1=O` (stereo unspecified), the “activity, negative = inhibition” value was 10.8%.

With `CO[C@H]1[C@H](O)[C@H](O[C@@H]2[C@H](Oc3cccc4c(O)c5c(=O)oc6ccc(C)c7c(=O)oc(c34)c5c67)O[C@@H](C)[C@H](O)[C@H]2O)O[C@@H](C)[C@@H]1O`, the activity, negative = inhibition is -7.43% [at 11.4 µM].

In the case of `CN1C2CCC1CC(OC(=O)c1ccc(Cl)cc1)C2` (stereo unspecified), the “activity, negative = inhibition” value was 0.0365%.

Regarding `CC(C)C12CN3CC(C(C)C)(CN(C1)C3c1cccnc1)C2=O` (stereo unspecified), the half-maximal activity concentration (AC50) is 2.24 µM (active).

As for `O=c1c2ccccc2c2ccccc2c(=O)n1-c1cc2c3ccccc3ccc2c2ccccc12`, the activity, negative = inhibition is -20.6% [at 11.4 µM].

For the compound `CC(=O)O/C(=C1/C[C@H]2[C@@H]3CC=C4C[C@@H](OC(C)=O)CC[C@]4(C)[C@@H]3CC[C@]2(C)C1=O)C(F)(F)F`, the activity, negative = inhibition was 4.88% [at 11.4 µM].

`O=C1C=C2C=C[C@H]3C[C@@]2(O1)[C@H]1CCCCN31`: the “activity, negative = inhibition” value was -13.1% [at 25.6 µM].

In the case of `Nc1ccc(S(=O)(=O)c2ccc(NCN3C(=O)NC(=O)C(=O)C3=O)cc2)cc1`, the AC50 was 2 µM (active).

In the case of `CC(C)(C)NC[C@@H](O)COc1cccc2[nH]c(C#N)cc12`, the half-maximal activity concentration (AC50) was 25.1 µM (active).

`CO[C@@H]([CH2][Hg])CN1C(=O)c2ccccc2S1(=O)=O.Cn1c(=O)c2nc[nH]c2n(C)c1=O`: the activity, negative = inhibition was 2.75% [at 11.4 µM].

For the compound `c1ccc2c(c1)-c1ccccc1C2N1CC2CCC(CC2)C1`, the activity, negative = inhibition is -5.36% [at 11.4 µM].

Turning to `COC(=O)c1c(C)ccc2c(O)c3c(cc12)C(=O)c1c2c(cc(O)c1C3=O)[C@@]1(C)O[C@@](C)(O2)[C@@H](O)[C@H](N(C)C)[C@H]1O`, the activity, negative = inhibition is -1.78% [at 11.4 µM].

`CNC(=S)NC1CC2CCCC(C1)N2CC(C)C` (stereo unspecified): the “activity, negative = inhibition” value was -10%.

Take `CC(C)c1nccn1Cc1ccc(Cl)cc1Cl`: the activity, negative = inhibition is -9.57% [at 11.4 µM].

As for `COC(=O)CN1CN(c2ccccc2)C2(CCN(Cc3ccc4ccccc4c3)CC2)C1=O`, the AC50 is 15.8 µM (active).

Turning to `COc1ccc(C(=O)NC2CC3CCCC(C2)N3CC(C)C)cc1OC` (stereo unspecified), the “activity, negative = inhibition” value was 3.52%.

On to `O=C(O)C(C(=O)O)P(=S)(S)c1ccccc1` (stereo unspecified), for which the activity, negative = inhibition was 8.13% [at 11.4 µM].

With `Cn1c(O)c(C(c2ccccn2)c2c(O)n(C)c(=S)n(C)c2=O)c(=O)n(C)c1=S`, the half-maximal activity concentration (AC50) is 0.794 µM (active).

Turning to `COc1cccc(-n2c(O)c(C=NCCN3CCOCC3)c(=O)[nH]c2=O)c1`, the “activity, negative = inhibition” value was -18.9%.

As to `Cc1ccc(S(=O)(=O)O[C@H]2CN3CCC2CC3)cc1`, the activity, negative = inhibition was -7.01% [at 11.4 µM].

With `CNCCc1cnc[nH]1`, the “activity, negative = inhibition” value is -27.6%.

As for `Cc1cc(Cc2cc(C)c(N)cc2N)c(N)cc1N`, the “activity, negative = inhibition” value was -12.7% [at 11.4 µM].

As for `CN1CCN(c2cc(N3CCCC3)c([N+](=O)[O-])cc2F)CC1`, the “activity, negative = inhibition” value was -9.54%.

Regarding `CCNC(=O)[C@@H]1O[C@@H](n2cnc3c(N)ncnc32)[C@H](O)[C@H]1O`, the “activity, negative = inhibition” value is 4.5%.

As for `Cc1c(C(=O)c2ccc3ccccc3c2)c2cccc3c2n1[C@H](CN1CCOCC1)CO3`, the AC50 is 7.94 µM (active).

Turning to `CNC[C@H](O)c1ccc(O)c(OC)c1`, the “activity, negative = inhibition” value is -5% [at 25.6 µM].

Turning to `Ic1cncc(OC[C@@H]2CCN2)c1`, the “activity, negative = inhibition” value is -28.9%.

For the origin of these results see PubChem BioAssay AID1851 (National Center for Advancing Translational Sciences (NCATS), 2009).
